Reference: PubChem BioAssay (EPA / NIEHS)
Where “and” joins values, the source holds several entries; their conditions need not be identical. Identical values can stand only once. The source holds several records for some structures; these can differ, active in one and inactive in another. Calls of active or inactive are those of the source. The calls were made as follows: active = hit-call score of the fitted dose curve at least 0.9, where 1 is the maximum; inactive = score below 0.9.

Experiments:
[1] = read-out: Thrombomodulin, THBD (gene 7056); experiment: BSK_CASM3C_Thrombomodulin: BioMAP Diversity Plus: CASM3C Assay for Thrombomodulin Biomarker Activity (AID 2283051); conditions: primary human coronary artery smooth muscle cells; actives raise or lower the signal;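 also: thrombomodulin protein level measured by ELISA 24 h after dosing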
[2] = read-out: Tissue Factor, F3 (gene 2152); experiment: BSK_CASM3C_TissueFactor: BioMAP Diversity Plus: CASM3C Assay for Tissue Factor Biomarker Activity (AID 2283052); conditions: primary human coronary artery smooth muscle cells; actives raise or lower the signal;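 also: cell surface tissue factor protein level read by ELISA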
[3] = read-out: Interferon-gamma inducible Protein 10 (IP10), CXCL10 (gene 3627); experiment: BSK_hDFCGF_IP10: BioMAP Diversity Plus: hDFCGF Assay for Interferon-gamma inducible Protein 10 (IP10) Biomarker Activity (AID 2283053); conditions: primary human foreskin fibroblasts; actives raise or lower the signal
Summary of the method: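 ELISA quantification of IP-10 after a 24 h chemical exposure of human dermal foreskin fibroblast primary cultures. Both increases and decreases versus DMSO fitted.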

[4] = read-out: Urokinase-type plasminogen activator receptor (uPAR), PLAUR (gene 5329); experiment: BSK_CASM3C_uPAR: BioMAP Diversity Plus: CASM3C Assay for Urokinase-type plasminogen activator receptor (uPAR) Biomarker Activity (AID 2283054); conditions: primary human coronary artery smooth muscle cells; actives raise or lower the signal;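 also: cell-surface uPAR protein level quantified by ELISA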
[5] = read-out: Vascular cell adhesion molecule 1 (VCAM1), VCAM1 (gene 7412); experiment: BSK_CASM3C_VCAM1: BioMAP Diversity Plus: CASM3C Assay for Vascular cell adhesion molecule 1 (VCAM1) Biomarker Activity (AID 2283055); conditions: primary human coronary artery smooth muscle cells; actives raise or lower the signal;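 also: VCAM-1 protein level quantified by ELISA on the cells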
[6] = read-out: Collagen III, COL3A1 (gene 1281); experiment: BSK_hDFCGF_CollagenIII: BioMAP Diversity Plus: hDFCGF Assay for Collagen III Biomarker Activity (AID 2283056); conditions: primary human foreskin fibroblasts; actives raise or lower the signal
Summary of the method: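 Human foreskin primary fibroblasts were exposed to test chemicals for 24 h, after which collagen III was quantified by ELISA. Activity was fitted bidirectionally against DMSO as negative control and baseline.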

[7] = read-out: Epidermal growth factor receptor (EGFR), EGFR (gene 1956); experiment: BSK_hDFCGF_EGFR: BioMAP Diversity Plus: hDFCGF Assay for Epidermal growth factor receptor (EGFR) Biomarker Activity (AID 2283057); conditions: primary human foreskin fibroblasts; actives raise or lower the signal
Summary of the method: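 EGFR levels by ELISA in human dermal fibroblast cultures, 24 h post-treatment, fitted bidirectionally versus DMSO. Parallel wells stained with sulforhodamine B to detect overt cytotoxicity.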

[8] = BSK_hDFCGF_Proliferation: Cell Proliferation Assessment in the BioMAP Diversity Plus: hDFCGF Assay (AID 2283059); conditions: primary human foreskin fibroblasts;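 also: curves fitted for both rise and fall of signal versus DMSO baseline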
Summary of the method: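 Steps: dose primary human dermal fibroblasts (foreskin); […] fix in 10% TCA; stain with 0.1% SRB; read 560 nm; fit gain or loss of signal against DMSO.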

[9] = read-out: Macrophage colony-stimulating factor (MCSF), CSF1 (gene 1435); experiment: BSK_hDFCGF_MCSF: BioMAP Diversity Plus: hDFCGF Assay for Macrophage colony-stimulating factor (MCSF) Biomarker Activity (AID 2283060); conditions: primary human foreskin fibroblasts; actives raise or lower the signal
Summary of the method: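 Human foreskin primary fibroblasts were treated with test chemical for 24 h, and M-CSF was then measured by ELISA. Data were fitted bidirectionally against DMSO as the negative control and activity baseline.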

[10] = BSK_hDFCGF_SRB: Viability Assessment in the BioMAP Diversity Plus: hDFCGF Assay (AID 2283061); conditions: primary human foreskin fibroblasts;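 also: cells exposed to compound for 24 h before the read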
Summary of the method: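 Human foreskin primary fibroblasts were treated with compound and assessed 24 h after dosing. Total protein was measured by sulforhodamine B staining (0.1% SRB after 10% TCA fixation, 560 nm read) as a cytotoxicity marker, with bidirectional fitting against DMSO baseline.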

[11] = read-out: TIMP metallopeptidase inhibitor 1 (TIMP1), TIMP1 (gene 7076); experiment: BSK_hDFCGF_TIMP1: BioMAP Diversity Plus: hDFCGF Assay for TIMP metallopeptidase inhibitor 1 (TIMP1) Biomarker Activity (AID 2283062); conditions: primary human foreskin fibroblasts; actives raise or lower the signal
Summary of the method: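 Primary human foreskin fibroblasts in the hDFCGF system were dosed with compound for 24 h, then TIMP-1 was measured by ELISA. Activity was fitted bidirectionally relative to DMSO control; parallel SRB staining assessed cytotoxicity.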

[12] = read-out: Monokine induced gamma interferon (MIG), CXCL9 (gene 4283); experiment: BSK_hDFCGF_MIG: BioMAP Diversity Plus: hDFCGF Assay for Monokine induced gamma interferon (MIG) Biomarker Activity (AID 2283063); conditions: primary human foreskin fibroblasts; actives raise or lower the signal
Summary of the method: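 ELISA read-out of MIG from primary human dermal fibroblasts 24 h post-dosing. Gain or loss of signal fitted bidirectionally, DMSO as baseline.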

[13] = read-out: Plasminogen activator inhibitor-1 (PAI1), SERPINE1 (gene 5054); experiment: BSK_hDFCGF_PAI1: BioMAP Diversity Plus: hDFCGF Assay for Plasminogen activator inhibitor-1 (PAI1) Biomarker Activity (AID 2283066); conditions: primary human foreskin fibroblasts; actives raise or lower the signal
Summary of the method: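 PAI-1 levels in human dermal foreskin fibroblasts were quantified by ELISA 24 h after dosing, with gain or loss analysed against DMSO. Overt cytotoxicity was checked by sulforhodamine B total-protein staining in parallel cultures.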

[14] = read-out: Intercellular Adhesion Molecule 1 (ICAM1), ICAM1 (gene 3383); experiment: BSK_KF3CT_ICAM1: BioMAP Diversity Plus: KF3CT Assay for Intercellular Adhesion Molecule 1 (ICAM1) Biomarker Activity (AID 2283067); conditions: primary human keratinocytes with fibroblasts; actives raise or lower the signal
Summary of the method: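 Human keratinocyte plus foreskin fibroblast primary co-culture was exposed to chemical for 24 h. ICAM-1 was then quantified by ELISA, and the data were fit bidirectionally against DMSO as the negative control and baseline.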

[15] = read-out: Interferon-gamma inducible Protein 10 (IP10), CXCL10 (gene 3627); experiment: BSK_KF3CT_IP10: BioMAP Diversity Plus: KF3CT Assay for Interferon-gamma inducible Protein 10 (IP10) Biomarker Activity (AID 2283068); conditions: primary human keratinocytes with fibroblasts; actives raise or lower the signal
Summary of the method: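 KF3CT co-culture (keratinocytes + foreskin fibroblasts), 24 h compound, IP-10 by ELISA; bidirectional fit vs DMSO baseline.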

[16] = BSK_KF3CT_SRB: Viability Assessment in the BioMAP Diversity Plus: KF3CT Assay (AID 2283069); conditions: primary human keratinocytes with fibroblasts
Summary of the method: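 Cytotoxicity was gauged by SRB staining (0.1% SRB, 10% TCA fixation, 560 nm) of parallel cultures at 24 h. The cells were primary human skin keratinocytes co-cultured with fibroblasts, and activity was fitted in both directions against DMSO.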

[17] = read-out: Interleukin-1 alpha (IL1a), IL1A (gene 3552); experiment: BSK_KF3CT_IL1a: BioMAP Diversity Plus: KF3CT Assay for Interleukin-1 alpha (IL1a) Biomarker Activity (AID 2283070); conditions: primary human keratinocytes with fibroblasts; actives raise or lower the signal
Summary of the method: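 IL-1a was detected by ELISA 24 h after chemical treatment of a co-culture of human skin keratinocytes and foreskin fibroblasts. Gain or loss of signal was fitted against the DMSO baseline.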

[18] = read-out: Interleukin-8 (IL8), CXCL8 (gene 3576); experiment: BSK_hDFCGF_IL8: BioMAP Diversity Plus: hDFCGF Assay for Interleukin-8 (IL8) Biomarker Activity (AID 2283058); conditions: primary human foreskin fibroblasts; actives raise or lower the signal
Summary of the method: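 hDFCGF human dermal fibroblasts; 24 h chemical exposure; IL-8 by ELISA; bidirectional curve fit vs DMSO baseline; gain or loss of signal scored.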

[19] = read-out: Vascular cell adhesion molecule 1 (VCAM1), VCAM1 (gene 7412); experiment: BSK_hDFCGF_VCAM1: BioMAP Diversity Plus: hDFCGF Assay for Vascular cell adhesion molecule 1 (VCAM1) Biomarker Activity (AID 2283065); conditions: primary human foreskin fibroblasts; actives raise or lower the signal
Summary of the method: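 Primary human foreskin fibroblasts (hDFCGF system) were dosed with chemical and VCAM-1 was measured by ELISA 24 h later. Bidirectional curve fitting used DMSO as negative control and activity baseline.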

## CC1(C)CCC[C@]2(C)[C@H]3CCO[C@]3(C)CC[C@@H]12
[1]
  outcome: inactive
[2]
  AC50: 1.65 µM (active)
  outcome: inactive
[3]
  AC50: 36.5 µM (active) and 37.9 µM (active)
[4]
  AC50: 34 µM (active) and 31.4 µM (active)
[5]
  AC50: 34.1 µM (active) and 33.7 µM (active)
[6]
  AC50: 31.4 µM (active) and 30.6 µM (active)
[7]
  AC50: 32 µM (active) and 33 µM (active)
[8]
  AC50: 12.1 µM (active) and 30.5 µM (active)
[9]
  AC50: 36.6 µM (active) and 30.8 µM (active)
[10]
  AC50: 33.8 µM (active) and 36.4 µM (active)
[11]
  AC50: 38.6 µM (active) and 32.1 µM (active)
[12]
  AC50: 34.5 µM (active) and 36.6 µM (active)
[13]
  AC50: 37.2 µM (active) and 31.1 µM (active)
[14]
  AC50: 37.1 µM (active) and 38.1 µM (active)
[15]
  AC50: 37.5 µM (active) and 33.9 µM (active)
[16]
  AC50: 33.4 µM (active) and 36.8 µM (active)
[17]
  AC50: 34.4 µM (active) and 38.9 µM (active)

## CCOC(=O)C(C#N)=C(c1ccccc1)c1ccccc1
[1]
  AC50: 13.7 µM (active)
  outcome: inactive
[2]
  outcome: inactive
[3]
  outcome: inactive
[4]
  outcome: inactive
[5]
  outcome: inactive
[6]
  AC50: 29.7 µM (active) and 21.9 µM (active)
[7]
  outcome: inactive
[8]
  AC50: 29.5 µM (active)
  outcome: inactive
[9]
  AC50: 23.3 µM (active)
  outcome: inactive
[10]
  outcome: inactive
[11]
  outcome: inactive
[12]
  outcome: inactive
[13]
  outcome: inactive
[14]
  outcome: inactive
[15]
  outcome: inactive
[16]
  outcome: inactive
[17]
  outcome: inactive

## CN(C)C(=S)SC(=S)N(C)C
[1]
  AC50: 4.02 µM (active)
[2]
  outcome: inactive
[3]
  AC50: 35.1 µM (active)
[4]
  outcome: inactive
[5]
  AC50: 19.9 µM (active)
[6]
  AC50: 15.2 µM (active)
[7]
  AC50: 19.9 µM (active)
[18]
  AC50: 39.1 µM (active)
[8]
  AC50: 30.2 µM (active)
[9]
  AC50: 31.4 µM (active)
[10]
  outcome: inactive
[11]
  AC50: 37.8 µM (active)
[12]
  AC50: 34.4 µM (active)
[13]
  AC50: 19.9 µM (active)
[14]
  AC50: 27.3 µM (active)
[15]
  outcome: inactive
[16]
  outcome: inactive
[17]
  outcome: inactive

## c1ccc(Oc2ccccc2)cc1
[1]
  outcome: inactive
[2]
  outcome: inactive
[3]
  outcome: inactive
[4]
  outcome: inactive
[5]
  outcome: inactive
[6]
  outcome: inactive
[7]
  outcome: inactive
[8]
  outcome: inactive
[9]
  outcome: inactive
[10]
  outcome: inactive
[11]
  outcome: inactive
[12]
  outcome: inactive
[19]
  outcome: inactive
[13]
  outcome: inactive
[14]
  outcome: inactive
[15]
  AC50: 34.6 µM (active)
[16]
  outcome: inactive
[17]
  AC50: 20 µM (active)

## C=C(C)[C@H]1CC=C(C)C(=O)C1
[1]
  outcome: inactive
[2]
  outcome: inactive
[3]
  outcome: inactive
[4]
  outcome: inactive
[5]
  outcome: inactive
[6]
  outcome: inactive
[7]
  outcome: inactive
[18]
  outcome: inactive
[8]
  outcome: inactive
[9]
  outcome: inactive
[10]
  outcome: inactive
[11]
  outcome: inactive
[12]
  outcome: inactive
[13]
  outcome: inactive
[14]
  outcome: inactive
[15]
  outcome: inactive
[16]
  outcome: inactive
[17]
  outcome: inactive
